Source: PubChem BioAssay (NCI)
The panel holds about 79,000 compounds, 15% with a hit somewhere; the sample as a whole holds those more often. A number with no mark means an inactive call. Cut-off read from the data, not from the text of the source: active = growth inhibition above about 70%; inactive = the rest.

Test: NCI Yeast Anticancer Drug Screen. Data for the mec2-1 strain (AID 157)
Details: S. cerevisiae mec2-1 strain, at 50.0 µM, hits give high values
Experimental: Growth inhibition of yeast strains with defined genetic alterations is measured as a screen for potential anti-cancer activity. Selected strains with alterations in DNA damage repair or cell cycle control were exposed to compounds and growth inhibition was measured relative to vehicle treated controls. The strain used in this assay is mec2-1

| SMILES | growth inhibition [%] |
| --- | --- |
| C=CCC(OC(C)=O)c1ccc(C(C)C)cc1 (stereo not given) | 0.9 |
| Nc1c(Br)cc(O)c2c1C(=O)c1ccccc1C2=O | -3.5 |
| O=c1nc(Nc2cccc(Cl)c2)oc2cc(Cl)oc(=O)c12 | 26 |
| Cc1[nH]n(-c2ccccc2)c(=O)c1C=NC(=S)C(N)=S | -22.9 |
| CCOS(=O)(=O)c1ccc([N+](=O)[O-])cc1 | 5.95 |
| Cc1ccc(S(=O)(=O)Oc2ccc3sc4c(CO)ccc(NCCN(C)C)c4c(=O)c3c2)cc1 | 26.4 |
| CC(=O)NC(O)C(Cl)Cl (stereo not given) | -6.05 |
| CCCCCC/C=C\CCCCCCCCCc1cc(O)cc(OC)c1O | 4.45 |
| O=c1cc(C(F)(F)F)[nH]c(=S)[nH]1 | -5.05 |
| Nc1cccc2cccc(O)c12 | 18.7 |
| Cc1[nH]c(=S)[nH]c(=O)c1C | -28.3 |
| Cc1cccc(-[n+]2noc(N)n2)c1 | 22.2 |
| COC1C(=O)CCC2(CO2)C1(O)C1(C)OC1CCC(C)C (stereo not given) | -42.4 |
| Nc1ccc2ccccc2c1-c1c(N)ccc2ccccc12 | 2.45 |
| O=C(O)Cc1ccc(Cl)cc1 | -15.3 |
| Cc1ccc(C)c(CN(C)C)c1O | -1.45 |
| ClCC(Cl)[C@@H]1CC2C=CC1C2 (stereo not given in full) | -3.65 |
| CC(C)N(C(=O)c1ccccc1)C(C)C | 26.2 |
| Oc1cccc(CNC2CCCCC2)c1 | 0.25 |
| O=C(O)c1ccc([N+](=O)[O-])cc1S(=O)(=O)O | -6.8 |

| SMILES | growth inhibition [%] |
| --- | --- |
| CC(=O)Nc1ccc(C(=O)c2ccc(S(=O)(=O)Nc3ccccc3)cc2)cc1 | -9.15 |
| O=Cc1ccc(Cl)c(Cl)c1 | -9.5 |
| CS(=O)(=O)c1ccc(/C=C\C(=O)O)cc1 | 7.1 |
| CSc1nsc(N)n1 | 2.5 |
| O=C(OC1CCCC1)c1ccccc1Cl | 8.75 |
| CC(=O)CSc1ncnc2nc[nH]c12 | 2.8 |
| Cc1ccnc(Nc2nc3ccccc3[nH]2)n1 | -10.9 |
| CCOC(=O)CNC | -3.25 |
| COC(=O)Cc1cc(COC(C)=O)ccc1C | 0 |
| CC(=O)C1C(=O)C(=O)N(c2cccc([N+](=O)[O-])c2)C1=O (stereo not given) | -23.9 |
| O=C(O)CSCC(=O)Nc1cc(C(F)(F)F)ccc1Cl | -36.6 |
| O=C(O)c1cccc(-n2ncc(Cl)c(Cl)c2=O)c1 | -0.95 |
| CC(C)c1ccc(C(=O)OCCCl)cc1 | 9 |
| COCC(N)=O | -17.9 |
| NNc1ncccn1 | -1.15 |
| CCN(C(=O)Nc1ccccc1Cl)c1ccccc1 | 13.1 |
| O=C(O)C1CCCN1C(=O)OCc1ccccc1 (stereo not given) | -47.6 |
| C=CCN1CCCC1=O | 10.6 |
| O=C(O)c1cc(I)ccc1O | -0.3 |
| CC1CCC(C(C)(C)[N+](C)(C)C)CC1 (stereo not given) | 17.6 |
